Laboratory results reported in PubChem BioAssay (EPA / NIEHS).
Activity calls are given as the source filed them. How the source made its calls: active means hit-call score of the fitted dose curve at least 0.9, where 1 is the maximum; inactive means score below 0.9.

Assays:
Conditions in all cases: mRNA level, 48 h; actives raise or lower the signal
[1] = read-out: Glutathione S-Transferase (GSTA2), GSTA2 (gene 2939); assay: LTEA_HepaRG_GSTA2: Life Technologies and Expression Analysis (LTEA) Assay for Glutathione S-Transferase (GSTA2) using HepaRG (AID 2283497)
How it was run: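 Human HepaRG cells, plated 48 h, then exposed in serum-free induction medium for 48 h to eight half-log concentrations up to 100 uM in 0.5% DMSO, duplicate. GSTA2 mRNA by qRT-PCR, normalized to ACTB/GAPDH/POLR2A; bidirectional fit versus DMSO.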

[2] = read-out: Glutamate-cysteine ligase catalytic (GCLC), GCLC (gene 2729); assay: LTEA_HepaRG_GCLC: Life Technologies and Expression Analysis (LTEA) Assay for Glutamate-cysteine ligase catalytic (GCLC) using HepaRG (AID 2283498)
How it was run: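 Differentiated human HepaRG cells, plated 48 h then switched to serum-free induction medium, were exposed in duplicate for 48 h to 8 half-log concentrations topping at 100 uM in 0.5% DMSO. GCLC mRNA was quantified by qRT-PCR against ACTB, GAPDH and POLR2A.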

[3] = read-out: Glutamate-cysteine ligase regulatory (GCLM), GCLM (gene 2730); assay: LTEA_HepaRG_GCLM: Life Technologies and Expression Analysis (LTEA) Assay for Glutamate-cysteine ligase regulatory (GCLM) using HepaRG (AID 2283500)
How it was run: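 Human liver HepaRG cultures receive test chemicals for 48 hours at up to 100 uM in 0.5% DMSO. GCLM expression is measured by qRT-PCR and analysed for increases or decreases against vehicle.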

[4] = read-out: Glutathione S-transferase M3 (GSTM3), GSTM3 (gene 2947); assay: LTEA_HepaRG_GSTM3: Life Technologies and Expression Analysis (LTEA) Assay for Glutathione S-transferase M3 (GSTM3) using HepaRG (AID 2283501)
How it was run: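 Expression of GSTM3 is determined by qRT-PCR in human liver HepaRG cells treated 48 h with an 8-point half-log range from 100 uM in 0.5% DMSO.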

[5] = read-out: Heat shock 70 kDa protein 1 (HSPA1A), gene 3303; assay: LTEA_HepaRG_HSPA1A: Life Technologies and Expression Analysis (LTEA) Assay for Heat shock 70 kDa protein 1 (HSPA1A) using HepaRG (AID 2283502)
How it was run: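 HSPA1A induction in human HepaRG liver cells is measured after 48 h of chemical treatment (100 uM maximum, 0.5% DMSO vehicle). Expression comes from qRT-PCR normalized to endogenous controls.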

[6] = read-out: Hypoxia-inducible factor 1-alpha (Homo sapiens) (UniProt Q16665); assay: LTEA_HepaRG_HIF1A: Life Technologies and Expression Analysis (LTEA) Assay for Hypoxia-inducible factor 1 (HIF1A) Trancription factor using HepaRG (AID 2283503)
How it was run: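 HepaRG, 48 h exposure, 8-pt half-log series from 100 uM, 0.5% DMSO vehicle, duplicates. Readout: HIF1A transcript by qRT-PCR (Fluidigm array), housekeeping-normalised. Bidirectional curve fit vs DMSO baseline.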

[7] = read-out: 3-Hydroxy-3-Methylglutaryl-CoA Synthase 2 (HMGCS2), HMGCS2 (gene 3158); assay: LTEA_HepaRG_HMGCS2: Life Technologies and Expression Analysis (LTEA) Assay for 3-Hydroxy-3-Methylglutaryl-CoA Synthase 2 (HMGCS2) using HepaRG (AID 2283504)
How it was run: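 This steatosis marker was read as HMGCS2 mRNA change in HepaRG cells treated 48 h with up to 100 uM chemical. Normalisation used housekeeping genes; activity in either direction was fitted relative to 0.5% DMSO vehicle.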

[8] = read-out: Insulin Like Growth Factor 1 (IGF1), IGF1 (gene 3479); assay: LTEA_HepaRG_IGF1: Life Technologies and Expression Analysis (LTEA) Assay for Insulin Like Growth Factor 1 (IGF1) using HepaRG (AID 2283506)
How it was run: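 Using human HepaRG liver cells, IGF1 transcript induction or suppression is measured 48 h after dosing across eight concentrations capped at 100 uM. Values derive from bidirectional concentration-response fitting with DMSO as baseline.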

[9] = read-out: Intercellular Adhesion Molecule 1 (ICAM1), ICAM1 (gene 3383); assay: LTEA_HepaRG_ICAM1: Life Technologies and Expression Analysis (LTEA) Assay for Intercellular Adhesion Molecule 1 (ICAM1) using HepaRG (AID 2283507)
How it was run: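 Using the human liver line HepaRG, compounds are tested in duplicate over 48 h at concentrations up to 100 uM. Expression is determined by TaqMan qRT-PCR, normalized to endogenous controls, and analysed relative to 0.5% DMSO vehicle.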

[10] = read-out: Insulin-like growth factor-binding protein 1 (IGFBP1), IGFBP1 (gene 3484); assay: LTEA_HepaRG_IGFBP1: Life Technologies and Expression Analysis (LTEA) Assay for Insulin-like growth factor-binding protein 1 (IGFBP1) using HepaRG (AID 2283508)
How it was run: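 HepaRG, 48 h, 8 conc. (max 100 uM, half-log), duplicates, 0.5% DMSO. Readout: TaqMan qRT-PCR, ACTB/GAPDH/POLR2A normalisation. Fit: bidirectional vs DMSO.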

[11] = read-out: Interleukin 6 (IL6), IL6 (gene 3569); assay: LTEA_HepaRG_IL6: Life Technologies and Expression Analysis (LTEA) Assay for Interleukin 6 (IL6) using HepaRG (AID 2283509)
How it was run: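 Differentiated human HepaRG cells, plated 48 h then switched to serum-free induction medium, were exposed in duplicate for 48 h to eight half-log concentrations up to 100 uM in 0.5% DMSO. IL6 mRNA measured by qRT-PCR, normalized to ACTB/GAPDH/POLR2A.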

[12] = read-out: Interleukin 6 Receptor (IL6R), IL6R (gene 3570); assay: LTEA_HepaRG_IL6R: Life Technologies and Expression Analysis (LTEA) Assay for Interleukin 6 Receptor (IL6R) using HepaRG (AID 2283510);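 on AC50: TaqMan qRT-PCR signal normalized to ACTB GAPDH and POLR2A housekeeping genes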
How it was run: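 Concentration-response in human liver HepaRG cells: eight concentrations from 100 uM downward by half-logs, 48 h exposure, 0.5% DMSO vehicle. IL6R mRNA change measured by qRT-PCR and fitted in both directions relative to vehicle.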

[13] = read-out: Potassium channel subfamily K member 1 (KCNK1), KCNK1 (gene 3775); assay: LTEA_HepaRG_KCNK1: Life Technologies and Expression Analysis (LTEA) Assay for Potassium channel subfamily K member 1 (KCNK1) using HepaRG (AID 2283511)
How it was run: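 Differentiated human HepaRG cells in serum-free induction medium were exposed in duplicate for 48 h to 8 half-log concentrations up to 100 uM in 0.5% DMSO. KCNK1 mRNA was measured by TaqMan qRT-PCR, normalized to ACTB, GAPDH and POLR2A, and fitted bidirectionally versus DMSO.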

[14] = read-out: Keratin 19 (KRT19), KRT19 (gene 3880); assay: LTEA_HepaRG_KRT19: Life Technologies and Expression Analysis (LTEA) Assay for Keratin 19 (KRT19) using HepaRG (AID 2283512)
How it was run: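 Readout is qRT-PCR of KRT19 mRNA, normalized to ACTB, GAPDH and POLR2A, from HepaRG cells treated 48 h with eight-point half-log dilutions topping at 100 uM. Activity in either direction is scored relative to 0.5% DMSO vehicle.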

[15] = read-out: JUN Transcription Factor, JUN (gene 3725); assay: LTEA_HepaRG_JUN: Life Technologies and Expression Analysis (LTEA) Assay for JUN Transcription Factor using HepaRG (AID 2283513)
How it was run: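 Human HepaRG liver cells receive test chemicals in 0.5% DMSO for 48 h across an eight-point range topping at 100 uM. Expression changes in JUN are scored in both directions against the DMSO vehicle.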

[16] = read-out: Lipase C (LIPC), LIPC (gene 3990); assay: LTEA_HepaRG_LIPC: Life Technologies and Expression Analysis (LTEA) Assay for Lipase C (LIPC) using HepaRG (AID 2283514)
How it was run: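 Differentiated human HepaRG cells in serum-free induction medium were exposed in duplicate for 48 h to eight concentrations (top 100 uM, half-log steps, 0.5% DMSO). LIPC mRNA was quantified by TaqMan qRT-PCR, normalized to ACTB, GAPDH and POLR2A, with bidirectional fitting versus DMSO.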

[17] = read-out: Lipoprotein lipase (LPL), LPL (gene 4023); assay: LTEA_HepaRG_LPL: Life Technologies and Expression Analysis (LTEA) Assay for Lipoprotein lipase (LPL) using HepaRG (AID 2283515)
How it was run: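 Differentiated human HepaRG cells in serum-free induction medium were exposed in duplicate for 48 h to eight half-log concentrations (top 100 uM) in 0.5% DMSO. LPL mRNA was quantified by TaqMan qRT-PCR, normalized to ACTB, GAPDH and POLR2A.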

[18] = read-out: HGF (gene 3082); assay: LTEA_HepaRG_HGF: Life Technologies and Expression Analysis (LTEA) Assay for Hepatocyte Growth Facto (HGF) using HepaRG (AID 2283505)
How it was run: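 Using HepaRG monolayers kept in 0.5% DMSO, chemicals were tested in duplicate over eight half-log concentrations from 100 uM for 48 h. Endpoint: HGF mRNA change relative to DMSO, normalized to ACTB/GAPDH/POLR2A.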

[19] = read-out: MicroRNA 122 (MIR122), gene 406906; assay: LTEA_HepaRG_MIR122: Life Technologies and Expression Analysis (LTEA) Assay for MicroRNA 122 (MIR122) using HepaRG (AID 2283516); further: the transcript read is the microRNA miR-122
How it was run: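 HepaRG, 48 h exposure, 8-pt half-log from 100 uM, 0.5% DMSO; TaqMan qRT-PCR; bidirectional fit vs DMSO.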

[20] = read-out: growth arrest and DNA damage 45 (GADD45G), GADD45G (gene 10912); assay: LTEA_HepaRG_GADD45G: Life Technologies and Expression Analysis (LTEA) Assay for growth arrest and DNA damage 45 (GADD45G) using HepaRG (AID 2283499)
How it was run: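 Concentration-response in HepaRG: 48 h dosing, 0.5% DMSO, highest level 100 uM. GADD45G expression by qRT-PCR, normalised to endogenous controls; bidirectional fit to DMSO.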

Measured: AC50

Hypoxia-inducible factor 1-alpha (Homo sapiens), sequence (Q16665 whole entry, looked up): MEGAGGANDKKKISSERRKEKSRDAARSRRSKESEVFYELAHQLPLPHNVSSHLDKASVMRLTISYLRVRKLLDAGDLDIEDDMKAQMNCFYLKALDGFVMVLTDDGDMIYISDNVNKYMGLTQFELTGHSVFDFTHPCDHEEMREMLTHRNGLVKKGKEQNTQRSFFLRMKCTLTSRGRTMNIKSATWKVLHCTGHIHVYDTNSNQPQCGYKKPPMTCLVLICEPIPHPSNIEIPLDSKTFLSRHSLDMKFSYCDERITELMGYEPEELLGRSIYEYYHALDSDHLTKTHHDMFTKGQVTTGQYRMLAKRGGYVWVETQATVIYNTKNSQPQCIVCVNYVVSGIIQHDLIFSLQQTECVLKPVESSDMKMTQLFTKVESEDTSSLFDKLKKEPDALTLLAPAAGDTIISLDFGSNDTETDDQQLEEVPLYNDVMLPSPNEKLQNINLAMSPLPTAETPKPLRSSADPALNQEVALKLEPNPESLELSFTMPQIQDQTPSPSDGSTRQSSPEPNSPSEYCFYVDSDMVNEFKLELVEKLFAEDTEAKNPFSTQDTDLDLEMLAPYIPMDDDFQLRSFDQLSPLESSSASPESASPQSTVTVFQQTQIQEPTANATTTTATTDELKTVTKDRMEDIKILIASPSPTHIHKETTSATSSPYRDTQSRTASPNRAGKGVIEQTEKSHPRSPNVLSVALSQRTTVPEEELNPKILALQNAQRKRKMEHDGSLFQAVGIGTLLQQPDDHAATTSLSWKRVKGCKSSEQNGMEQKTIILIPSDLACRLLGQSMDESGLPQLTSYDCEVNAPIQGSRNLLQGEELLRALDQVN

Oc1ccc2c(c1)OC[C@@H](N1CCC(O)(c3ccc(F)cc3)CC1)[C@H]2O
not listed: [18] | [19] | [20]
inactive: all other assays above

CN1CCCC1=O
not listed: [20]
inactive: all other assays above

CCCCOC(=O)CCCCCCCCC(=O)OCCCC
not listed: [1] | [19]
inactive: all other assays above

CC(C)(C)c1cc(O)c(C(C)(C)C)cc1O
active: [1] 77.8 µM | [4] 50 µM | [6] 78.5 µM | [7] 78.2 µM | [8] 82.4 µM | [9] 50 µM | [10] 50 µM | [11] 75.7 µM | [12] 77.6 µM | [14] 77.4 µM | [16] 79.7 µM
inactive: [2] | [3] | [5] | [13] | [15] | [17]

COc1cc(-c2nc(NC(=O)c3cc4cc(C)cc(C)c4n3CC(=O)O)sc2CCC2CCCCC2)c(OC)cc1Cl
active: [1] 7.06 µM | [2] 14 µM | [3] 19.4 µM | [4] 3.86 µM | [5] 11.1 µM | [6] 11 µM | [7] 6.61 µM | [8] 6.45 µM | [10] 3.83 µM | [11] 4.98 µM | [12] 26.5 µM | [14] 11.4 µM | [15] 10.7 µM | [16] 6.41 µM | [17] 10.5 µM | [19] 6.1 µM
inactive: [9] | [13]

CCCCCCC(=O)OCC
not listed: [18] | [19] | [20]
inactive: all other assays above

CCCCCCCCCCC
not listed: [18] | [20]
inactive: all other assays above
